Screen size: about 5,500 compounds; about 2,000 (36%) were called active. Another 18% or so got no clear call; they are omitted. Cut-off read from the data, not from the text of the source: active = normalized growth mostly below about 0.91 (no sharp cut-off); inconclusive = no clear call, values can overlap the other calls; inactive = mostly above about 0.92. The list shows a part of the results.
Experiment: chemical genetic growth profiling, strain panel (AID 1159580);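 note: tested at 20 µM; growth read once vehicle control cultures reached saturation at 30 °C; 1 = growth at the plate median or of vehicle wells; lower values mean less growth of the strain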
Details: S. cerevisiae deletion strains, growth OD

Measured: normalized growth

COC(OC)c1ccc(C#N)c(=S)[nH]1
inactive: locus YAL013W, strain DEP1, stronger effect = lower value 1.01 | locus YBR229C, strain ROT2, stronger effect = lower value 1.02 | locus YCL061C, strain MRC1, stronger effect = lower value 1.01 | locus YDL101C, strain DUN1, stronger effect = lower value 1 | locus YDL134C, strain PPH21, stronger effect = lower value 1.01 | locus YDR150W, strain NUM1, stronger effect = lower value 0.996 | locus YEL061C, strain CIN8, stronger effect = lower value 1.01 | locus YGR078C, strain PAC10, stronger effect = lower value 0.989 | locus YHR030C, strain SLT2, stronger effect = lower value 1.08 | locus YHR087W, strain rtc3, stronger effect = lower value 1.03 | locus YJL187C, strain SWE1, stronger effect = lower value 0.994 | locus YJR043C, strain POL32, stronger effect = lower value 1.01 | locus YJR075W, strain HOC1, stronger effect = lower value 1 | locus YLR039C, strain RIC1, stronger effect = lower value 1.05 | locus YLR058C, strain SHM2 (second series), stronger effect = lower value 1.01 | locus YLR085C, strain ARP6, stronger effect = lower value 1.16 | locus YLR262C, strain YPT6, stronger effect = lower value 1 | locus YML094W, strain GIM5, stronger effect = lower value 1.04 | locus YMR219W, strain ESC1, stronger effect = lower value 1.01 | locus YMR263W, strain SAP30, stronger effect = lower value 1.02 | locus YMR307W, strain GAS1, stronger effect = lower value 1.06 | locus YNL153C, strain GIM3, stronger effect = lower value 1 | locus YNL298W, strain CLA4 (second series), stronger effect = lower value 1.02 | locus YNL322C, strain KRE1, stronger effect = lower value 1.01 | locus YNR030W, strain Alg12, stronger effect = lower value 0.992 | locus YPL055C, strain LGE1, stronger effect = lower value 1.04 | locus YPL241C, strain CIN2, stronger effect = lower value 1.11 | locus YPR135W, strain CTF4, stronger effect = lower value 1.1

Reference: PubChem BioAssay AID1159580 (chemical genetic matrix, 2015)
